Compound activity: PubChem, National Center for Advancing Translational Sciences (NCATS)
Most compounds without a hit are left out; they make up all but 0.74% or so of the library.
RECQ1 helicase – qHTS Assay for Inhibitors of RecQ-Like Dna Helicase 1 (RECQ1) | RECQ1 DNA unwinding, red fluorescence kinetic read | Potency, µM (doses to about 57.3 µM), actives largely listed as inhibitors | 0.54% of 240,000 active | AID 2549, 2010; further: nearly all actives have a fitted effect of over 30% in size
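RECQ1T1 50 nM; forked duplex (20 bp + 30-nt ss tails) 200 nM, ATP 2 mM final; pH 8.0, 2 mM MgCl2, 2.5 ug/ml poly(dI-dC); 15 min compound preincubation; discontinuous kinetic read over 2 h at RT.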
FEN1 inhibitor – qHTS Assay for the Inhibitors of Human Flap endonuclease 1 (FEN1). P39748. Recombinant FEN1 flap cleavage, fluorescence, 15 min. Potency, µM (titrated, usually from 114 µM), hits mostly inhibitors. 0.35% of 390,000 active; further: nearly all actives have a fitted effect of over 65% in size
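With each library titrated from low to high concentration, compounds met 10 nM FEN1 for 15 min at room temperature before 50 nM substrate was added; readings at 0 and 15 min fed four-parameter Hill curve fits.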
BLM helicase inh – qHTS Assay for Inhibitors of Bloom's syndrome helicase (BLM); recombinant BLM DNA unwinding, fluorescence dequenching; Potency, µM (titrated, usually from 56.1 µM), most hits filed as inhibitors; 0.2% of 350,000 active; AID 2528, 2010; further: nearly all actives have a fitted effect of over 35% in size
APE1 inh-1 – qHTS Assay for Inhibitors of the Human Apurinic/apyrimidinic Endonuclease 1 (APE1). Potency, µM (doses to about 65.8 µM), most hits filed as inhibitors. AID 2517, 2012. 0.35% of 350,000 active. recombinant APE1, TAMRA/BHQ-2 abasic DNA cleavage fluorescence; further: nearly all actives have a fitted effect of over 55% in size
Target sequence (P27695 whole entry, looked up): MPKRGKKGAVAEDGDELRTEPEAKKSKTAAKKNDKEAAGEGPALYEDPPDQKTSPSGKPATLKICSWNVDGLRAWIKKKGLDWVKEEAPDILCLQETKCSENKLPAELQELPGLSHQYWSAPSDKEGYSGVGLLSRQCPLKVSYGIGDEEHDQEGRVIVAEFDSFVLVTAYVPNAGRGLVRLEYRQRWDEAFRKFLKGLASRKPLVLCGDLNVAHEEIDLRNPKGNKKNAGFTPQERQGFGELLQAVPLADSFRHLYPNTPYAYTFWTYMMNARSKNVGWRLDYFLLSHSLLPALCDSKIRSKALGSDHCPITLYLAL
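Compound pre-exposure to 0.75 nM APE1, 15 min at ambient temperature. Reaction initiated with 50 nM TAMRA/BHQ-2 THF substrate, read immediately in kinetic mode, 525 nm excitation, 598 nm emission.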
PGK inhibitor – qHTS Assay to Find Inhibitors of Phosphoglycerate Kinase; AID 602233, 2012; Phosphoglycerate kinase, glycosomal (Trypanosoma brucei brucei), P07378; 0.043% of 380,000 active; PGK/GAPDH coupled, Kinase-Glo luminescence, 60 min; Potency, µM (series often up to 57.5 µM), hits mostly inhibitors; further: nearly all actives have a fitted effect of over 60% in size
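Luminescent ATP detection (Kinase-Glo Plus) follows a 60-minute room-temperature incubation, with wells lacking PGK as controls. Buffer: 100 mM TEA (pH 7.6), 5 mM MgCl2, 0.01% Tween-20. Coupling enzyme GAPDH (100 nM final) supplies unstable 1,3-BPG in-well.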
DNA dye displace – Counterscreen for APE1 Inhibitors: Fluorescent Dye Displacement Assay; DNA fluorescent dye displacement counterscreen, fluorescence; shares compounds with APE1 inh-1; Potency, µM (series often up to 28.5 µM), most hits filed as inhibitors; 7% of 480 active;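 further: loss of thiazole orange fluorescence as the dye is displaced from duplex DNA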
Endo IV inh – Counterscreen for APE1 Inhibitors: qHTS Assay for Inhibitors of Endonuclease IV; shares compounds with APE1 inh-1; E. coli Endo IV, fluorogenic AP-site DNA cleavage; Potency, µM (doses to about 27.1 µM), hits mostly inhibitors; 4% of 560 active
APE1 inh-2 – Confirmation qHTS Assay for Inhibitors of the Human Apurinic/apyrimidinic Endonuclease 1 (APE1); Potency, µM (top dose mostly 57.1 µM), most hits filed as inhibitors; AID 2572, 2010; 44% of 750 active; shares compounds with APE1 inh-1; purified APE1, fluorogenic abasic-site DNA cleavage; further: nearly all actives have a fitted effect of over 30% in size
APE1 FP – qHTS FP-Based Assay for Inhibitors of the Human Apurinic/apyrimidinic Endonuclease 1 (APE1); APE1 binding to TAMRA-labelled double-stranded DNA, fluorescence polarization displacement; AID 2573, 2010; shares compounds with APE1 inh-1; 7% of 480 active; Potency, µM (series often up to 28.5 µM), usual class: inhibitors
Large screens that a line does not name were inactive (follow-up assays come after a bar, where shown). The call rests on the fitted dose curve; in most records, active means well fitted curve in the direction sought with a large enough effect; inconclusive means small, poorly fitted or top-dose-only effect, or another doubt; inactive means no such curve, though single readings can be large; an effect the other way counts as inactive or inconclusive.

O=C(Nc1ccc(S(=O)(=O)Nc2ncccn2)cc1)c1ccc(S(=O)(=O)N2CCCC2)cc1	none
Cc1cc(N/N=C/c2cccc(Cl)c2)nc(NCc2ccccc2)n1	none
COc1ccc(CNC(=O)Nc2cc(C)cc(C)c2)cc1	none | DNA dye displace inactive | Endo IV inh inactive | APE1 inh-2 inactive | APE1 FP inactive
CCOC(=O)N1CCN(C(=O)c2c(O)c3cccc4c3n(c2=O)CC4)CC1	APE1 inh-1 39.8µM | DNA dye displace inactive | Endo IV inh inactive | APE1 inh-2 inactive | APE1 FP inactive
Cc1cc(C=O)c(C)n1-c1cccc(C(=O)O)c1	APE1 inh-1 22.4µM | DNA dye displace inactive | Endo IV inh inactive | APE1 inh-2 15.8µM | APE1 FP inactive
COC(=O)c1ccc(=O)c2nc3/c(=C/O)c(O)cc(=O)c3[nH]c12	RECQ1 helicase inconclusive, FEN1 inhibitor 39.8µM, BLM helicase inh 17.8µM, APE1 inh-1 inconclusive | DNA dye displace inconclusive | Endo IV inh inconclusive | APE1 inh-2 inconclusive | APE1 FP inactive
O=C(O)c1ccc(-c2ccc(/C=C3\NC(=O)N(Cc4ccc(Cl)cc4)C3=O)o2)cc1	none | APE1 inh-2 inconclusive
CC(C)n1cnc2c(Nc3ccc(C(=O)O)cc3)nc(Cl)nc21	none
O=C(NCCC(=O)N1CCCCCCC1)c1ccc(Br)cc1	none (no result: RECQ1 helicase, BLM helicase inh)
COc1ccc(CNC(=O)Nc2ccc(C)cc2)cc1	APE1 inh-1 inconclusive
Cc1ccc(S(=O)(=O)N2CCCCC2)cc1C(=O)Nc1ccc(S(=O)(=O)Nc2ncccn2)cc1	RECQ1 helicase inconclusive, FEN1 inhibitor inconclusive, APE1 inh-1 inconclusive | APE1 inh-2 inconclusive
[O][C@H]1[C@@H](O)[C@@H](CO)O[C@@H](O[C@@H]2[C@@H]3OC[C@H]2O[C@H](O[C@@H]2[C@@H](O)[C@H](C[C@@H]4[C@@H]5OC[C@H]4O[CH][C@@H]5O)O[C@H](CO)[C@@H]2OS(=O)(=O)O)[C@@H]3OS(=O)(=O)O)[C@@H]1O	RECQ1 helicase 3.98µM, BLM helicase inh inconclusive, APE1 inh-1 10µM (no result: FEN1 inhibitor, PGK inhibitor) | DNA dye displace inactive | Endo IV inh inactive | APE1 inh-2 7.08µM | APE1 FP inactive
CCn1cc(C(=O)O)c(=O)c2cc(F)c(N3CCN(S(=O)(=O)c4ccc(NC(=O)OC)cc4)CC3)cc21	FEN1 inhibitor inconclusive | APE1 inh-2 inactive
Fc1ccc(N2N=C(c3cccs3)CC2c2ccccc2)cc1 (stereo not given)	none | APE1 inh-2 inactive
C[n+]1c(-c2ccccc2)cc2c(=Cc3ccc([N+](=O)[O-])cc3)c3ccccc3n21	none (no result: RECQ1 helicase, BLM helicase inh, APE1 inh-1)
CN1CCc2c(sc(NC(=O)CSc3ccc(F)cc3)c2-c2nc3ccccc3s2)C1	none (no result: RECQ1 helicase, APE1 inh-1)
O=C(CSc1nc(-c2ccccc2)nc2ccc(F)cc12)Nc1cccc(C(=O)O)c1	FEN1 inhibitor inconclusive | APE1 inh-2 inactive
